# Measured values published in PubChem BioAssay (NCATS).
# Records with an inconclusive call do not appear. Unmarked numbers belong to inactive results. The source made the active and inactive calls. The call rests on the fitted dose curve; in most records, active means well fitted inhibition curve with a large enough effect; inconclusive means small, poorly fitted or top-dose-only effect; inactive means flat fitted curve, though single readings scatter.
# Columns and labels:
# Experiment in all cases: Cytotoxic Profiling of Annotated Libraries Using Quantitative High-Throughput Screening (AID 1296008); further: nearly all actives have a fitted effect of over 60% in size
# Settings in all cases: Five cell lines viability, CellTiter-Glo ATP luminescence, 48-72 h; max response: active compounds read low
# HEK293 = system: HEK293
# Method in brief: (§1)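 Cytotoxicity was measured as CellTiter-Glo ATP luminescence, read after 10 min at room temperature. Compound treatment of the cells lasted 48 or 72 hr at 37 degrees Celsius in a qHTS format.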
# KB-3-1 = system: KB-3-1
# Method in brief: as §1
# NIH3T3 = system: NIH3T3
# Method in brief: as §1
# On the % scale 0 is the no-effect control and ±100 the full control effect; potency means the concentration at half of the fitted maximal effect.
smiles,measurement,setting,value
C=CC(C)(O)C(O)CC1C(C)(O)C(O)C(O)C2C(C)(C)CCCC21C (configuration not stated),max response,HEK293,-10.3%
same,max response,KB-3-1,-10.5%
same,outcome,NIH3T3,inactive
COc1cc(Nc2nc3c(s2)CCCC3c2ccc(F)cc2)ccc1-n1cnc(C)c1 (configuration not stated),Potency,HEK293,11.6 µM (active)
same,Potency,KB-3-1,18.4 µM (active)
C[C@H](C(=O)NC1CCCC1)N(C(=O)Cn1nnc(-c2ccc3c(c2)OCO3)n1)C1CCCCC1,max response,HEK293,2.96%
same,max response,KB-3-1,5.01%
same,outcome,NIH3T3,inactive
C/C=C1\[C@H](O[C@@H]2O[C@H](CO)[C@@H](O)[C@H](O)[C@H]2O)OC=C2C(=O)OCCc3ccc(O)c(c3)Oc3ccc(cc3)CCOC(=O)C[C@H]21,max response,HEK293,-25.1%
same,max response,KB-3-1,-9.35%
same,max response,NIH3T3,-1.53%
O=C(NCc1cccc(O)c1)Nc1nc(-c2ccncc2)cs1,max response,HEK293,-21.2%
same,max response,KB-3-1,-3.25%
CC(=O)NC[C@H]1CN(c2ccc(N3CCN(C(=O)CO)CC3)c(F)c2)C(=O)O1,Potency,HEK293,13 µM (active)
same,max response,KB-3-1,-17.1%
CC(O)/C=C/C1OC(=O)CC1Nc1ccc(C(=O)O)cc1 (configuration not stated),max response,HEK293,-8.85%
same,max response,KB-3-1,5.7%
same,outcome,NIH3T3,inactive
C[C@H](NC(c1cccc2[nH]c(=O)c(=O)[nH]c12)P(=O)(O)O)c1ccc(Br)cc1 (some centres not stated),max response,HEK293,1.8%
same,outcome,KB-3-1,inactive
same,outcome,NIH3T3,inactive
CCOC(=O)CCN(C(=O)c1ccc2c(c1)nc(CNc1ccc(C(=N)N)cc1)n2C)c1ccccn1,max response,HEK293,-11%
same,max response,KB-3-1,-6.67%
same,max response,NIH3T3,-4.58%
Cc1ccc(S(=O)(=O)Nc2ccccc2N2CCCCC2)s1,Potency,HEK293,18.4 µM (active)
same,max response,KB-3-1,-18.9%
same,max response,NIH3T3,2.48%
